Assay results taken from the supplement of paper PMC8728848.
The entries come from a sample that favours the strongest signals as a whole.

How the values were obtained:
Assay in all cases: glycan array binding signal (z-score within array); higher = stronger binding
Conditions in all cases: glycan notation: IUPAC condensed, linker removed
[1] = target: GlcNAc(b1-3)Gal(b1-4)GlcNAc(b1-3)Gal(b1-4)GlcNAc(b1-2)[GlcNAc(b1-3)Gal(b1-4)GlcNAc(b1-3)Gal(b1-4)GlcNAc(b1-6)]Man(a1-6)[GlcNAc(b1-3)Gal(b1-4)GlcNAc(b1-3)Gal(b1-4)GlcNAc(b1-2)Man(a1-3)]Man(b1-4)GlcNAc(b1-4)[Fuc(a1-6)]GlcNAc
Procedure, shortened: (§1)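 Glycan array data were curated from 3228 arrays in the Consortium for Functional Glycomics database and kept only where the protein sequence was available. Glycan names were converted to IUPAC-condensed notation, and columns mapping to the same glycan were averaged. The binding signal is a within-array Z-score, averaged across arrays of the same protein sequence at different concentrations or buffers and across linkers. Negative Z-scores can be read as non-binding.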

[2] = target: GlcNAc(b1-3)Gal(b1-4)GlcNAc(b1-6)[GlcNAc(b1-3)Gal(b1-3)]GalNAc
Procedure, shortened: as §1

[3] = target: GlcNAc(b1-6)GalNAc
Procedure, shortened: as §1

[4] = target: Kdn(a2-3)Gal(b1-4)GlcNAc
Procedure, shortened: as §1

[5] = target: Neu5Ac(a2-3)Gal(b1-3)GalNAc(b1-4)[Neu5Ac(a2-8)Neu5Ac(a2-3)]Gal(b1-4)Glc
Procedure, shortened: as §1

[6] = target: Neu5Ac(a2-3)Gal(b1-3)[GlcNAc(b1-6)]GalNAc
Procedure, shortened: as §1

[7] = target: Neu5Ac(a2-3)Gal(b1-4)GlcNAc(b1-2)[Neu5Ac(a2-3)Gal(b1-4)GlcNAc(b1-4)]Man(a1-3)[GlcNAc(b1-4)][Neu5Ac(a2-3)Gal(b1-4)GlcNAc(b1-4)Man(a1-6)]Man(b1-4)GlcNAc(b1-4)GlcNAc
Procedure, shortened: as §1

[8] = target: Neu5Ac(a2-3)Gal(b1-4)GlcNAc(b1-3)Gal(b1-4)GlcNAc(b1-3)Gal(b1-4)GlcNAc(b1-2)Man(a1-3)[Neu5Ac(a2-3)Gal(b1-4)GlcNAc(b1-3)Gal(b1-4)GlcNAc(b1-3)Gal(b1-4)GlcNAc(b1-2)Man(a1-6)]GalNAc
Procedure, shortened: as §1

[9] = target: Neu5Ac(a2-3)Gal(b1-4)GlcNAc(b1-6)GalNAc
Procedure, shortened: as §1

[10] = target: Neu5Ac(a2-3)Gal(b1-4)[Fuc(a1-3)]GlcNAc
Procedure, shortened: as §1

[11] = target: Neu5Ac(a2-3)Gal6S(b1-4)GlcNAc
Procedure, shortened: as §1

[12] = target: Neu5Ac(a2-3)[GalNAc(b1-4)]Gal(b1-4)Glc
Procedure, shortened: as §1

[13] = target: Neu5Ac(a2-6)Gal(b1-4)GlcNAc(b1-2)Man(a1-3)[Man(a1-6)]Man(b1-4)GlcNAc(b1-4)GlcNAc
Procedure, shortened: as §1

[14] = target: Neu5Ac(a2-6)Gal(b1-4)GlcNAc(b1-2)Man(a1-3)[Neu5Ac(a2-3)Gal(b1-4)GlcNAc(b1-2)Man(a1-6)]Man(b1-4)GlcNAc(b1-4)GlcNAc
Procedure, shortened: as §1

[15] = target: Neu5Ac(a2-6)Gal(b1-4)GlcNAc(b1-3)Gal(b1-4)GlcNAc(b1-3)Gal(b1-4)GlcNAc
Procedure, shortened: as §1

[16] = target: Neu5Gc(a2-3)Gal(b1-4)GlcNAc
Procedure, shortened: as §1

B1: GS14009A-pdi-495-27-495 (Parabacteroides distasonis) (protein)
chain: FEEVNTDPDSPTDVPTTNLLAYSLYYTSYRLYDRWFAMDEPMTFCGYASKMTYIDESRYNFRTGVQDTNWEYLYRILNNLKDIEKRATFNETPNMLNVSKVMQVHLMQVATDRWRDVPYTDAAKMTDGILQPKYDKQEDIYPGLLATLKEAADGFADGGSDDLGEGDLLFGGDIEKWQRYCNSMRLRLAMRISEVSPALAKETVEEVMGNPTKYPIMESNDDNAFFWWIGTDPNYYEPMADGYRTRKTEYCAADVIVDHMNTREDPRRSSYFQPTKESVEAGEPKYVGYTIGAKANAVASKYSIWGARFFTDLAGFSPYMRVAEPWFCVAEASMLGWNTGISAEDAYNKAVTYSMEENSVSAEDIADYLANAGKFTNDKKQIYYEEWVAMFKQGMEGWSLYRRTGVPDNLYPAPGRPANYSNHNVPPFRSPYPDKERNLNNANCAPFDAEVVDNLWGKQMWWDTRTGVH
[1]
  glycan array binding signal (z-score): 2.44
[2]
  glycan array binding signal (z-score): 0.415
[3]
  glycan array binding signal (z-score): 0.174
[4]
  glycan array binding signal (z-score): -0.615
[5]
  glycan array binding signal (z-score): -0.25
[6]
  glycan array binding signal (z-score): -0.177
[7]
  glycan array binding signal (z-score): 0.12
[8]
  glycan array binding signal (z-score): 1.45
[9]
  glycan array binding signal (z-score): -0.512
[10]
  glycan array binding signal (z-score): -0.201
[11]
  glycan array binding signal (z-score): -0.508
[12]
  glycan array binding signal (z-score): -0.129
[13]
  glycan array binding signal (z-score): -0.647
[14]
  glycan array binding signal (z-score): -0.631
[15]
  glycan array binding signal (z-score): -0.311
[16]
  glycan array binding signal (z-score): -0.276
